Consider 19 targets from the supplement of paper PMC10849652.

Of roughly 8,800 targets only a part is listed; those with a hit were picked by preference. About 0.5% of all pairs of compound and target were hits. Unmarked numbers belong to inactive results.

Sequence of UniProt Q8TAE6 (Q8TAE6 whole entry, looked up): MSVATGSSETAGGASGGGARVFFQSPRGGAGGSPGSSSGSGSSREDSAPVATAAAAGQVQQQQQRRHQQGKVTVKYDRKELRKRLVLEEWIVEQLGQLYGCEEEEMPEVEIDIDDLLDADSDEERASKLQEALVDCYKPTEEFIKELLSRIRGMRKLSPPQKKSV
Sequence of UniProt O94880 (O94880 whole entry, looked up): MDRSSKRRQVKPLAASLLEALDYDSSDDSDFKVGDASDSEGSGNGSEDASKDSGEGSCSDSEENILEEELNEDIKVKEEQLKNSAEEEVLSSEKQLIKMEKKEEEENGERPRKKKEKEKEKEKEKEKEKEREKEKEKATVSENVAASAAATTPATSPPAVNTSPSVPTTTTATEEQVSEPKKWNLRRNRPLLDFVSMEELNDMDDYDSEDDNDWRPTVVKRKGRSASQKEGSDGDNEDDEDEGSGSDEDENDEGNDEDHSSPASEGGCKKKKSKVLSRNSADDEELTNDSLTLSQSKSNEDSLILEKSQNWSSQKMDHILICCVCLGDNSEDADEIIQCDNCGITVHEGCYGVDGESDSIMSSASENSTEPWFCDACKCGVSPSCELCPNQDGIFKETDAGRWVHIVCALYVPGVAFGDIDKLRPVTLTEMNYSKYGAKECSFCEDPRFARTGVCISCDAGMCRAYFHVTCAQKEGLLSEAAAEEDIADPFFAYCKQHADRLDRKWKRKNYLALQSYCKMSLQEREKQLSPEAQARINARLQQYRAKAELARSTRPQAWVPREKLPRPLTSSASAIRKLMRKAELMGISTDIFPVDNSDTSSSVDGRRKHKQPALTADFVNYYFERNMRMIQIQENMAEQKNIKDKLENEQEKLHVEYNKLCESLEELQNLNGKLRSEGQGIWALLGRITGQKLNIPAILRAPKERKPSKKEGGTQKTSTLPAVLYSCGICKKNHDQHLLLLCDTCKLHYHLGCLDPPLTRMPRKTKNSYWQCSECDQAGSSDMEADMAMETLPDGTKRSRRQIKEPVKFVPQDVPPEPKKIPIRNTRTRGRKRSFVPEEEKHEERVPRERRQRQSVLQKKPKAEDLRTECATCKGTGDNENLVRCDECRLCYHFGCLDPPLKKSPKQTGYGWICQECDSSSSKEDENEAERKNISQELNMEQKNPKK
Sequence of UniProt P60673 (P60673 whole entry, looked up): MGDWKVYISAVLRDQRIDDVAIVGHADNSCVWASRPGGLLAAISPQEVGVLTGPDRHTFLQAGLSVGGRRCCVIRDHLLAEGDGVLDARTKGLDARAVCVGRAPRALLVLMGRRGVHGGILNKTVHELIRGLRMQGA
Sequence of UniProt Q99755 (Q99755 whole entry, looked up): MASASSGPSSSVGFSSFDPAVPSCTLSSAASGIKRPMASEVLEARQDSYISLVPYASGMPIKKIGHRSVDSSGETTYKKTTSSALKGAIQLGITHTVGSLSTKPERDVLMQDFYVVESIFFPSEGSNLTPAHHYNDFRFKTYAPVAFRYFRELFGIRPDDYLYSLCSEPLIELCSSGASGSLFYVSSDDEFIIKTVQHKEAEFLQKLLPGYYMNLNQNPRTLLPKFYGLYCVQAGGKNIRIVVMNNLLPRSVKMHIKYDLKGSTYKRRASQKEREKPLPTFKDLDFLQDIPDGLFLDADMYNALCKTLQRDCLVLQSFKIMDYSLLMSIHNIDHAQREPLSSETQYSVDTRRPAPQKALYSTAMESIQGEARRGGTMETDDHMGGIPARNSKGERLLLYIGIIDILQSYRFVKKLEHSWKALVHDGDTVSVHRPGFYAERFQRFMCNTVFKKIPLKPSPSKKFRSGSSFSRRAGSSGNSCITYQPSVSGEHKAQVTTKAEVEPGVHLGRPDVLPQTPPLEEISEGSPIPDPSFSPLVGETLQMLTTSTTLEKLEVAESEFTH
Sequence of UniProt O00329 (O00329 whole entry, looked up): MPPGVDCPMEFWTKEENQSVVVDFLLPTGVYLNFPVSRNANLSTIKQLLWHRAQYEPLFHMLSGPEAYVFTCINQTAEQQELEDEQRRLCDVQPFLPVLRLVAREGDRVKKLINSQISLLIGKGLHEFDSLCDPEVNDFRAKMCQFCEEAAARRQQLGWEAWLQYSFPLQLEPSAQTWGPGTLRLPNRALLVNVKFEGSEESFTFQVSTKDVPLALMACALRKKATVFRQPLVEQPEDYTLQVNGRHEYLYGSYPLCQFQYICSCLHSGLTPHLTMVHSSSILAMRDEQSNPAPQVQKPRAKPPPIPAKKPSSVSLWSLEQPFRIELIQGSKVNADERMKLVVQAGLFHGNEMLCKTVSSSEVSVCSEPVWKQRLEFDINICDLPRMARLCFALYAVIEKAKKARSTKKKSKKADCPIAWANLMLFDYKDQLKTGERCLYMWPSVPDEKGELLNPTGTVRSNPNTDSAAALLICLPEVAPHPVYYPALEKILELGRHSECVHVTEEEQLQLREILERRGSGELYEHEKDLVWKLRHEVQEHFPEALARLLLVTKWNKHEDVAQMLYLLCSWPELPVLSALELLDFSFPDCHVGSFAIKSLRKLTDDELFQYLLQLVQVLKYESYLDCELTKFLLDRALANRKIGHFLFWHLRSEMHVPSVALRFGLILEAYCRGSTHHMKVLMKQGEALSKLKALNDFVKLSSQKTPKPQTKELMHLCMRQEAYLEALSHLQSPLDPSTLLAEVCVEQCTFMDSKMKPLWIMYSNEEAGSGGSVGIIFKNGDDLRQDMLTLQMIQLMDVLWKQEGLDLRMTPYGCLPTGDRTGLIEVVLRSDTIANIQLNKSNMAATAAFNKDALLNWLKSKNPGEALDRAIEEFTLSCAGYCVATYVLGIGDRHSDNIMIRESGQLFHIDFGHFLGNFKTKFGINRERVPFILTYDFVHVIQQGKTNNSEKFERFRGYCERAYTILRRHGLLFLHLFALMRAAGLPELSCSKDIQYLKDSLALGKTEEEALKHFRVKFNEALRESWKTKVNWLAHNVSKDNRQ
Sequence of UniProt Q14289 (Q14289 whole entry, looked up): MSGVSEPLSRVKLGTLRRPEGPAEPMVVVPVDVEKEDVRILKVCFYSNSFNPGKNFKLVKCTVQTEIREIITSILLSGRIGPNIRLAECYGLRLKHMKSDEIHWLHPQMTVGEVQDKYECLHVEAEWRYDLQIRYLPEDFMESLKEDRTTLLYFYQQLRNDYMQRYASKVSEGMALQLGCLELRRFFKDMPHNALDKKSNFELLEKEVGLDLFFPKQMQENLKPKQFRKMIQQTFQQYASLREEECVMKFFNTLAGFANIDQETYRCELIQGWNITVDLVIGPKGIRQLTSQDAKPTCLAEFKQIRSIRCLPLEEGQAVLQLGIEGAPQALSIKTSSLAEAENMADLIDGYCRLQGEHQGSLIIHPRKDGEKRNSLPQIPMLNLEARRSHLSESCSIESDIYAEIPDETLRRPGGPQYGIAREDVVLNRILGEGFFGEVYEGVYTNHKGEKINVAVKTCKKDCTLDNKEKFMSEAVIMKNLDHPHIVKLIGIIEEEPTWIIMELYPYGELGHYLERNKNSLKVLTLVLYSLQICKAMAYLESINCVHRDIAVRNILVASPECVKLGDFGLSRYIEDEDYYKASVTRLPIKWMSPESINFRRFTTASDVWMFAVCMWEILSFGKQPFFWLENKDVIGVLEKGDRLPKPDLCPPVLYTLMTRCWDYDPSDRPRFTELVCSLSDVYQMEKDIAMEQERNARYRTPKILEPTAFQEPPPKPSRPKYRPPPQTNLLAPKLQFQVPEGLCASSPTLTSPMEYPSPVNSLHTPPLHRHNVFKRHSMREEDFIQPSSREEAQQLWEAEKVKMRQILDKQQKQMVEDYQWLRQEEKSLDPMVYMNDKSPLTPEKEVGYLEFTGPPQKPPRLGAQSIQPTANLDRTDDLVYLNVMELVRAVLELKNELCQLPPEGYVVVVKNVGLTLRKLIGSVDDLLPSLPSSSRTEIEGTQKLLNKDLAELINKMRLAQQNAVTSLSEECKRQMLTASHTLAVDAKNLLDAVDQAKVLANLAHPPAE
Sequence of UniProt Q969Q6 (Q969Q6 whole entry, looked up): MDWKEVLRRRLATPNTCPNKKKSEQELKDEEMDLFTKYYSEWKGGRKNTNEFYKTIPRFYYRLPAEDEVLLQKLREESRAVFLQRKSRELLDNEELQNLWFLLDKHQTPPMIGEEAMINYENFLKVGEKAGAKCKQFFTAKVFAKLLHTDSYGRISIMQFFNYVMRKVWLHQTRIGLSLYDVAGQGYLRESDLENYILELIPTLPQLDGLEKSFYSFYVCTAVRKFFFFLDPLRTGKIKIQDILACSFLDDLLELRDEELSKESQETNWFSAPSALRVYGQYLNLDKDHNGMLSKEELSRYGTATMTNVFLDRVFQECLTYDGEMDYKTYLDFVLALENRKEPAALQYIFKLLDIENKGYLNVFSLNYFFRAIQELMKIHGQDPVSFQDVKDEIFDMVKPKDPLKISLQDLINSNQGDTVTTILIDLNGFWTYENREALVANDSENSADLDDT
Sequence of UniProt Q9UHX1 (Q9UHX1 whole entry, looked up): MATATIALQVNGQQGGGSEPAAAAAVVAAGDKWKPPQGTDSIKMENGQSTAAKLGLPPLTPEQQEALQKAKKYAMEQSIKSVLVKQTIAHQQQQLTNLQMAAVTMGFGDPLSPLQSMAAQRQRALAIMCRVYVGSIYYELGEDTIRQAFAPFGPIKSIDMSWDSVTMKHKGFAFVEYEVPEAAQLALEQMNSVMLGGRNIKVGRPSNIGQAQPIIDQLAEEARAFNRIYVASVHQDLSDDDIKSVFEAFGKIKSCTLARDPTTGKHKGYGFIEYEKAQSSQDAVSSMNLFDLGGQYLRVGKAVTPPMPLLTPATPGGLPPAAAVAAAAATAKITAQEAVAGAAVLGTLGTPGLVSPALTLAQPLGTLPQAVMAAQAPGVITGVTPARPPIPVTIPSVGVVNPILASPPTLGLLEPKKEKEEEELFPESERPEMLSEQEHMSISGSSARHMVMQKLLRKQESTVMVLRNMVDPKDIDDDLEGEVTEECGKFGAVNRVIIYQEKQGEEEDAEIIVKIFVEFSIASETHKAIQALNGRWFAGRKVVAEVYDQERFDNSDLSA
Sequence of UniProt Q16378 (Q16378 whole entry, looked up): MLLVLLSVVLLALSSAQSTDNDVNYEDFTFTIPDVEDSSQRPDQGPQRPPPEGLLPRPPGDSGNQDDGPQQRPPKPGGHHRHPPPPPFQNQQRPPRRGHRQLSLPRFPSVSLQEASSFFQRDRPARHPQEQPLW

Compound in this test: CS(=O)(=O)CCNCc1ccc(-c2ccc3ncnc(Nc4ccc(OCc5cccc(F)c5)c(Cl)c4)c3c2)o1 [lapatinib]
As to the kind of experiment: log2 fold change, soluble protein after heating vs DMSO (PISA); higher = thermal stabilisation; K562 lysate, 10 uM; active = over 0.2 and 3.5 SD of the protein, either way, in both replicates (recomputed). An outline of the steps: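 Quantification was by TMTpro 16plex LC-MS/MS with equalised channel sums, applied to the supernatant after 21,000xg for 90 min. Samples were crude K562 extract at 1 mg/mL protein in PBS pH 7.4 with 1 mM MgCl2, treated with 10 μM compound for 30 min, heated for 3 min across 48°C-58°C, pooled and brought to 0.5% NP-40 at 4°C. Values are log-two fold changes in thermal stability relative to solvent controls, from duplicates.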
PIP5K1A (UniProt Q99755): the log2 fold change was -0.117.
In the case of PTK2B (UniProt Q14289) it was -0.075; in that of PFN1 (UniProt I3L3D5), 0.066.
In the case of PPP1R12B isoform 6 (UniProt O60237) it was -0.079.
In the case of PPP2R3C (UniProt Q969Q6) it was 0.048.
Take PRR4 (UniProt Q16378): the log2 fold change was 0.047.
For the target PREP (UniProt H0Y5Y0), the log2 fold change is -0.029.
In the case of PRKD3 (UniProt O94806) it was 0.031; in that of PCBP2 (UniProt F8VRH0), -0.148; in that of PPP1R14C (UniProt Q8TAE6), -0.044.
Next, PUF60 isoform 2 (UniProt Q9UHX1): -0.038; PIK3CD (UniProt O00329): -0.043.
Next, PTK2 isoform 2 (UniProt Q05397): 0.049.
On to PHF14 (UniProt O94880), for which the log2 fold change was 0.199.
As to PFN3 (UniProt P60673), the log2 fold change was -0.199.
Take POM121C (UniProt A8CG34): the log2 fold change was 0.164.
Next, PPME1 (UniProt Q9Y570): 0.002; PHGDH, A0A286YFE1: -0.214.
Next, PHKG1 isoform 2 (UniProt Q16816): -0.166.
